# Bioassay records as filed in PubChem.
# Hits are enriched below; roughly 3.5% of the tested compounds scored in any of these assays.
# FBW7 activator – human FBW7 E3 ligase activation, primary screen. AlphaScreen FBW7–phospho-cyclin E peptide binding, activator screen. hit rate 0.13% among 650,000. AID 1259310. normalized activity (activation), % at 26.1 µM; in the data active = normalized activity above about 1.9%;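 also: purified mutant Fbw7 with reduced substrate affinity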
# TEAD-YAP block – TEAD-YAP interaction inhibition. inhibition, % at 9.12 µM. HEK-TIYL cells, TEAD-Gal4/YAP UAS-luciferase luminescence. hit rate 1.4% among 640,000; in the data active = inhibition above about 32%;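 also: 0% = median of test compound wells and 100% = reference inhibitor wells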
# MITF primary – blocks human microphthalmia-associated transcription factor; O75030; AlphaScreen MITF homodimerization, bead proximity signal; inhibition, % at 2.6 µM; hit rate 0.91% among 650,000; AID 1259374; in the data active = inhibition above about 50%;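 also: 0% = vehicle wells with protein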
# GPR151 ag – activates the human receptor GPR151; Q8TDV0; PathHunter beta-arrestin GPR151 cells, luminescence; activation, % at 11.2 µM; hit rate 1% among 650,000; AID 1508602; in the data active = activation above about 4.9%;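 also: 0% = median of compound wells and 100% = cells with positive control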
# GPR151 conf act – confirmation of human GPR151 activators | 6,700 tested, under 10 active | GPR151 PathHunter beta-arrestin cells, luminescence, 90 min; % of EA-reagent control over plate median | activation, % at 11.2 µM | shares compounds with GPR151 ag | AID 1508609;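 active = mean percent activation across replicates above the confirmation screen cutoff of 4.91%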
# GPR119 counter – counter-screen for GPR151 activators: effect on human GPR119 | shares compounds with GPR151 ag | GPR119 PathHunter beta-arrestin cells, luminescence, 90 min; 0 = compound-well median, 100 = enzyme-acceptor control | activation, % at 11.2 µM | hit rate 0.3% among 6,700 | AID 1508611;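 active = mean percent activation in the counterscreen above 29.09%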;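 also: counterscreen on off-target GPR119 to flag nonselective hits from the GPR151 activator screen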
# Target sequence (Q8TDV5 whole entry, looked up): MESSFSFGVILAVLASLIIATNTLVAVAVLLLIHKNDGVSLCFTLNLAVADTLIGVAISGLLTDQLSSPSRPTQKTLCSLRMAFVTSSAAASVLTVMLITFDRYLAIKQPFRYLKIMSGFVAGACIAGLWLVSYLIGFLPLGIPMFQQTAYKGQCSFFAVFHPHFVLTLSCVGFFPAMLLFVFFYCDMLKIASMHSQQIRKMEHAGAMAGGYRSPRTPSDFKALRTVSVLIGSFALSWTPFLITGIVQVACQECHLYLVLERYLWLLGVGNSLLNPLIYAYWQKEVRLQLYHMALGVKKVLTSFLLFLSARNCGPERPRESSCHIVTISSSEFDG
# An asterisk follows results filed as active; x = no result given; ! = a repeat was not active.
SMILES,FBW7 activator,TEAD-YAP block,MITF primary,GPR151 ag,GPR151 conf act,GPR119 counter
O=C(Nc1ccccc1N(C(=O)C1CC1)S(=O)(=O)c1cccs1)C1CC1,-0.1,2.6,2.8,5.0*,-0.1,15.4
COc1ccc(CCn2c(=S)[nH]c3ccsc3c2=O)cc1OC,0.8,-2.4,6.4,5.4*,1.5,12.1
Cc1ccc(C2=N/C(=C/c3cc(Br)cs3)C(=O)O2)cc1[N+](=O)[O-],0.0,12.9,7.4,5.1*,-0.3,4.5
COCCCn1c(-c2ccc(C(C)(C)C)cc2)n[nH]c1=S,-0.2,-9.7,0.4,12.3*,0.3,-12.4
O=C(Cc1cccc2ccccc12)Nc1ccc(Cl)c(C(=O)O)c1,-0.3,4.3,-5.4,0.0,x,x
CCOC(=O)C1(CC2CCCCO2)CCN(Cc2cnc(SC)nc2)CC1 (centres undefined),0.0,-8.9,-0.4,2.0,x,x
CCOC(=O)C1CCN(c2c(NCCc3ccc(Cl)cc3)c(=O)c2=O)CC1,0.2,-6.1,-1.8,-0.3,x,x
COc1ccc(CNC(=O)c2cc(-c3ccccc3O)on2)cc1,0.0,3.0,2.2,0.4,x,x
CC(=O)c1ccc2ccccc2c1OC(=O)c1ccc(Br)o1,0.0,2.7,-0.1,6.3*,-1.1,-14.9
COc1cc2c(cc1NC(=O)c1ccoc1C)oc1ccccc12,0.0,-65.1,-5.6,5.2*,-0.3,3.3
CCNc1nc(NCC)n2c(SCC(=O)Nc3ccccc3C)nnc2n1,0.0,3.0,-14.5,6.8*,-0.1,0.9
CN(CC(=O)NCc1ccccn1)S(=O)(=O)c1ccc(F)cc1,0.2,-0.8,10.0,-0.6,x,x
COc1ccccc1CNC(=O)C(=O)NCc1ccccc1OC,-0.1,-2.0,-5.3,0.1,x,x
O=C(Nc1cc(-c2cccs2)nn1CCO)C1c2ccccc2Oc2ccccc21,-0.2,3.8,0.4,8.0*,0.4,9.3
O=C(CNC(=O)c1cccc(F)c1)N/N=C/c1cc(Cl)ccc1O,-0.1,-4.7,-1.5,1.9,x,x
COC(=O)C1=CN(C(CC(C)C)C(=O)OC)C=C(C(=O)OC)C1c1ccc(Cl)cc1 (centres undefined),-0.1,-4.0,-5.8,-1.0,x,x
COC(=O)NCC12CC3CC(CC(C3)C1)C2,0.2,5.5,10.5,8.9*,0.7,-5.0
CCOC(=O)N1CCN(Cc2cccc(OC)c2OC)CC1,-0.2,12.6,-9.8,-0.4,x,x
c1ccc(Oc2cccc(Oc3cccc(Oc4cccc(Oc5ccccc5)c4)c3)c2)cc1,0.4,-5.9,-4.2,0.8,x,x
O=[N+]([O-])c1ccc(N/N=C/c2cccc(O)c2O)c(S(=O)(=O)N2CCOCC2)c1,-0.7,-19.3,-35.5,-0.4,x,x
COc1ccc(S(=O)(=O)Oc2ccc(C=C3C(=O)NC(=O)NC3=O)cc2)cc1,-0.8,1.6,8.7,5.3*,0.7,10.2
COc1cc(C=O)ccc1Oc1nc2ccccc2n2cnnc12,0.0,1.0,9.2,5.8*,0.9,14.6
O=C(Cc1ccsc1)N1CCCC1c1nc2ccccc2[nH]1 (centres undefined),0.0,0.2,15.6,0.7,x,x
c1ccc(CN2CCC(Nc3nc(N4CCC(N5CCOCC5)CC4)nc4c3ncn4-c3ccsc3)CC2)cc1,0.0,-0.6,-15.6,0.5,x,x
COc1ccc(C2CC(C(F)(F)F)n3nc(C(=O)Nc4cccc(O)c4)cc3N2)cc1 (centres undefined),0.1,1.9,14.3,5.8*,0.3,11.8
SMILES,FBW7 activator,TEAD-YAP block,MITF primary,GPR151 ag,GPR151 conf act,GPR119 counter
O=C(CSc1ccc(F)cc1)Nc1ccc(Cl)c(N2CCCS2(=O)=O)c1,0.2,-4.6,-7.6,12.2*,0.4,0.9
CCCCNc1ncnc2c1cnn2-c1ccc(Cl)cc1,-0.2,-53.8,0.2,0.8,x,x
COc1cc(C(=O)NCCOc2cccc(Oc3ccccc3)c2)cc(OC)c1OC,-0.1,-12.1,5.6,1.1,x,x
C=C(C)COc1c(I)cc(C=O)cc1OC,0.0,10.3,9.7,6.6*,-0.1,-5.7
O=C(CCN1N=C(c2ccccc2)CCC1=O)NCc1ccc2c(c1)OCO2,0.0,7.7,-1.2,7.2*,0.0,-5.3
CN(C(=O)COc1ccc(C(C)(C)C)cc1)C1(C)CCS(=O)(=O)C1 (centres undefined),-0.1,7.8,-11.6,5.5*,-0.8,-1.5
CCCNc1cc(Nc2ccncn2)nc(N)n1,0.1,-3.9,2.2,18.1*,0.2,3.4
O=C(CC1C(=O)NCCN1Cc1ccc2ccccc2c1)NC1CCCCCC1 (centres undefined),-0.1,-2.0,-2.5,9.5*,-1.6,-19.4
O=C(CN1C(=O)/C(=c2/sc3nc4ccccc4n3c2=O)c2ccccc21)Nc1ccc(F)cc1,-0.1,4.9,4.0,1.8,x,x
Cc1ccc(Cl)cc1-c1ccc(/C=C2/SC(=Nc3ccccc3Cl)NC2=O)o1,0.2,8.1,22.3,0.0,x,x
CC1=C(c2ccc(C)cc2)S(=O)(=O)N=C1Nc1ccc(Br)cc1F,0.2,-6.1,1.1,8.7*,1.6,7.7
CCOc1ccccc1CN1CCC(n2nccc2NC(=O)C(C)(C)C)CC1,0.0,-12.9,13.5,6.8*,0.4,9.2
Cc1cc(NC(=O)COC(=O)CC2CCCCC2)no1,0.2,-2.7,15.8,5.0*,0.7,5.1
CN(Cc1ccccc1)S(=O)(=O)c1ccc2[nH]c(=O)c(=O)[nH]c2c1,0.0,5.6,-5.2,5.2*,-0.3,0.8
Cc1cccn2c(CN3CCCCC3CCn3cccn3)c(C(=O)N3CCOCC3)nc12 (centres undefined),-0.1,1.1,-13.0,7.8*,0.2,3.9
Cn1c(=O)c2c(nc([N+](=O)[O-])n2Cc2ccccc2)n(C)c1=O,0.2,-6.1,-5.2,0.5,x,x
O=c1[nH]c(O)c(C=Nc2ccc(F)c(F)c2)c(=O)[nH]1,-0.6,0.4,-4.8,13.1*,0.4,5.6
O=c1cc(Nc2ccc3c(c2)OCO3)[nH]c(=O)n1-c1ccc(Br)cc1,0.0,3.7,9.2,22.2*,-0.2,4.0
COc1ccc(/C=C/C(=O)Nc2ccc(S(=O)(=O)N3CCCC3)cc2)cc1,-0.2,14.3,-4.4,1.1,x,x
CC1(C)CC(=O)c2c(oc3c(Cl)cc(NS(=O)(=O)c4ccccc4)cc23)C1,0.2,12.7,10.3,1.4,x,x
COc1ccccc1OCCOCCn1cnc2ccccc2c1=O,0.1,-13.8,-3.0,14.0*,-0.1,-0.2
COCCNC(=O)/C(C#N)=C/c1ccc(-c2cc(Cl)ccc2Cl)o1,-0.1,-2.5,-6.4,-0.5,x,x
COc1ccc(-c2cc(C(F)(F)F)nc(S(=O)(=O)CCC(=O)NC(C)C)n2)cc1,0.0,-0.1,3.5,-0.8,x,x
CCOC(=O)c1sc(NC(=O)CSc2ncnc3sc(C)c(C)c23)c(C(=O)OCC)c1C,-0.1,8.8,10.4,6.4*,0.8,8.2
Cc1ccccc1N(CC(=O)N1CCOCC1)S(=O)(=O)c1ccc(Cl)cc1,-0.2,3.6,-6.2,14.0*,0.5,2.9
